Source: PubChem BioAssay AID598 (SRMLSC, 2007)
In all, about 85,000 compounds went through this assay and about 5,100 (6%) were called active. Shown is part of a subset that was picked to be rich in actives. A number with no mark means an inactive call.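 The calls were made as follows: active = viability at or below 40%; inactive = viability above 40%.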

Assay: H69AR cell viability reduction – human, 86K library, primary screen (AID 598);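 also: multidrug resistant small cell line overexpressing MRP-1 efflux transporter; 100% = mean luminescence of untreated control wells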
Conditions: H69AR lung tumor viability, ATP luminescence, 72 h; at 10 µM; active compounds read low

Row | Structure (SMILES) | viability
1 | OC(COc1cccc(OCC(O)CN2CCCC2)c1)CN1CCCC1 (stereo unspecified) | 99.3%
2 | CCn1cc(C(=O)NC2CCCCCC2)c(=O)c2cc(S(=O)(=O)N3CCCCC3)ccc21 | 30.1% (active)
3 | Cc1ccc(C(=O)N2CCCC2)c(F)c1F | 87.4%
4 | Cc1cc(C)cc(N(CC(=O)NCC2CCCO2)S(=O)(=O)c2c(C)noc2C)c1 (stereo unspecified) | 92.5%
5 | COc1ccc(S(=O)(=O)Nc2ccc3oc(C)c(C(C)=O)c3c2)cc1 | 18.7% (active)
6 | COc1ccc(-c2c3c(=O)n(C)c(=O)n(C)c3cn2-c2cccc(OC)c2)cc1 | 71.5%
7 | CC(C)(C)n1nnnc1C(c1ccc(F)cc1)N1CCN(Cc2ccc3c(c2)OCO3)CC1 (stereo unspecified) | 81.2%
8 | Cc1ccccc1-c1nnc(SCC(=O)NCc2ccc3c(c2)OCO3)n1C | 91.1%
9 | O=C(NCc1cccnc1)c1cn(-c2ccccc2)nc1-c1cccs1 | 9.99% (active)
10 | COC(=O)CNS(=O)(=O)c1ccc(OC)cc1 | 91.5%
11 | O=C(Cn1cnc2c(cnn2-c2ccccc2)c1=O)NCc1ccccc1 | 30.8% (active)
12 | Cc1cc(C)c2[nH]c(=O)c(C(c3nnnn3Cc3ccc4c(c3)OCO4)N3CCCC3)cc2c1 (stereo unspecified) | 68.1%
13 | N/C(=N\OC(=O)Nc1ccc(Cl)c(Cl)c1)c1ncc(C(F)(F)F)cc1Cl | 19.4% (active)
14 | Cc1cc(C)c(NC(=O)CN2CCOCCOCCOCCOCC2)c(C)c1 | 97.2%
15 | CCCc1[nH]nc2c1C(c1ccc(OC)c(Cn3nc(C)c(Br)c3C)c1)C(C#N)=C(N)O2 (stereo unspecified) | 87.4%
16 | CCOc1ccc2nc(NC(=O)CSc3nc4c(c(=O)n(C)c(=O)n4C)n3CC)sc2c1 | 14.9% (active)
17 | Cc1c(Nc2nc3ccccc3nc2NS(=O)(=O)c2cccs2)c(=O)n(-c2ccccc2)n1C | 85.5%
18 | O=C(COC(=O)c1ccc(Oc2ccccc2)cc1)Nc1nnc(-c2ccccc2)o1 | 58.7%
19 | CCOc1ccc(NC(=O)C2CCCN(C(=O)Nc3ccccc3)C2)cc1 (stereo unspecified) | 79.5%
20 | COC(=O)/C(NC(C)=O)=C(\C)c1ccc(Cl)cc1 | 102%
21 | Oc1ccc(-c2csc(Nc3cccnc3)n2)cc1 | 54.4%
22 | OC(COc1ccc2ccccc2c1)Cn1cncn1 (stereo unspecified) | 88.4%
23 | CCNS(=O)(=O)c1ccc(NC(=O)Nc2cccc(OC)c2)cc1 | 82.3%

Row | Structure (SMILES) | viability
24 | COc1ccc(-c2nnco2)cc1OC | 107%
25 | Cc1nc2ccc(C(=O)O)cc2[nH]1 | 91.7%
26 | O=c1[nH][nH]c(C(F)(F)F)c1C=NCc1ccccc1Cl | 81.2%
27 | COc1ccc(C(=O)NN(C)c2nc(-c3ccccc3)cc(C)c2S(C)(=O)=O)cc1 | 85%
28 | CCc1c(O)cc2n(c1=O)-c1ccccc1C2(C)C | 91.5%
29 | CC(=O)N1CCN(CCN=CC2=C(O)CC(C)(C)CC2=O)CC1 | 101%
30 | CC(Cc1cccs1)NC(=O)NC1CCCCC1 (stereo unspecified) | 87%
31 | CC(C)CCNC(=O)CC1C(=O)N(Cc2ccccc2)C(C)c2nc3ccccc3n21 (stereo unspecified) | 102%
32 | COc1ccc(C2=NOC(C(=O)NCc3ccco3)C2)cc1OC (stereo unspecified) | 28.7% (active)
33 | Cc1sc2nc(SCC(N)=O)n(C)c(=O)c2c1C | 84.1%
34 | CCOc1cc(/C=N/O)cc(Br)c1OC | 90.5%
35 | Fc1ccccc1/C=C1\CCCC2=C1Nc1ncnn1C2c1ccccc1F (stereo unspecified) | 1.53% (active)
36 | COc1ccc(-c2cn(-c3ccc(C)cc3)c(=O)n2CC(=O)Nc2ccc(OC)c(OC)c2)cc1 | 76.5%
37 | CSc1ccc(-c2c(C#N)c(N)nc3c2c(C)nn3-c2ccccc2)cc1 | 57.5%
38 | COc1ccc(N2CCN(C(c3cc4ccc(C)cc4[nH]c3=O)c3nnnn3C3CCCC3)CC2)cc1 (stereo unspecified) | 86.9%
39 | COc1ccc(-n2c(C)csc2=S)cc1 | 86.6%
40 | O=C(Nc1cccc(Cl)c1)Nc1nnc(-c2ccccc2)o1 | 70.9%
41 | COc1ccccc1NC(=O)CC(NCCN(C)C)C(=O)O (stereo unspecified) | 99.1%
42 | O=C(c1cccc(N2CCCC2=O)c1)N1CCOCC1 | 110%
43 | O=C(Nc1cc(N2CCOCC2)ncn1)NC1(C(F)(F)F)Oc2ccc(Cl)cc2O1 (stereo unspecified) | 29.6% (active)
44 | COc1cc(OC)c(NC(=O)c2ccc(Br)o2)cc1Cl | 58.5%
45 | Cc1ccc(-c2noc(CC(c3ccccc3)c3ccccc3)n2)cc1 | 97.1%
46 | CCOC(=O)c1ccc(N2C(=O)CC(N(C)Cc3ccccc3)C2=O)cc1 (stereo unspecified) | 93.7%
